Laboratory results as given in PubChem BioAssay (Tox21).
Results filed as inconclusive are left out. Activity calls are given as the source filed them. Unless noted, calls follow the shape of the dose curve; as a rule, active = well fitted curve in the direction sought with a large enough effect in the repeat runs; inconclusive = weak or mixed curves; inactive = no such curve, though single readings can be large; an effect the other way counts as inactive or inconclusive.

Legend:
[1] = qHTS assay to identify small molecule antagonists of the constitutive androstane receptor (CAR) signaling pathway - cell viability counter screen (AID 1224837); also: nearly all actives have a fitted effect of over 45% in size
How it was run: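 Read-out: CellTiter-Fluor fluorescence after 23 hr at 37 C/5% CO2. Cells: HepG2 double-stable for hCAR and CYP2B6-2.2kb. Compounds tested at 15 concentrations in the presence of CITCO, final concentration 50 nM.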

[2] = molecular target: Nuclear receptor subfamily 1 group I member 3 (Homo sapiens) (UniProt Q14994); assay: qHTS assay to identify small molecule antagonists of the constitutive androstane receptor (CAR) signaling pathway (AID 1224838);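 also: HepG2 cells stably expressing hCAR with CYP2B6 luciferase reporter stimulated by CITCO; nearly all actives have a fitted effect of over 40% in size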
How it was run: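 Read-out: ONE-Glo luciferase luminescence after 30 min at room temperature. HepG2-CYP2B6-hCAR double-stable cells, compounds in 15-point titration plus 50 nM CITCO final, 24 h at 37 C/5% CO2.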

[3] = molecular target: Nuclear receptor subfamily 1 group I member 3 (Homo sapiens) (UniProt Q14994); assay: qHTS assay to identify small molecule agonists of the constitutive androstane receptor (CAR) signaling pathway (AID 1224839);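 also: HepG2 cells stably carrying human CAR and a CYP2B6 luciferase reporter; nearly all actives have a fitted effect of over 15% in size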
How it was run: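 Stable hCAR/CYP2B6-2.2kb HepG2 line in DMEM with 10% FBS; compounds (15 concentrations) and 0.75 uM PK11195 final, 24 h at 37 C/5% CO2, then ONE-Glo luminescence after 30 min.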

[4] = qHTS assay to identify small molecule agonists of the hypoxia (HIF-1) signaling pathway - cell viability counter screen (AID 1224844; calls by dose curve; also: nearly all actives have a fitted effect of over 50% in size)
How it was run: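 CellTiter-Glo luminescence read-out, 30 min RT, taken in the same wells as the beta-lactamase HRE reporter assay; HRE-bla ME-180 cells, 0.5% dialyzed FBS, 17 hr compound treatment at 37C, 5% CO2.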

[5] = A CellTox Green Cytotoxicity Assay to monitor cytotoxicity in HEK293 cells - 0 hour (AID 1224869); also: nearly all actives have a fitted effect of over 50% in size
How it was run: (§1)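 Read-out: fluorescence of a cell-impermeant cyanine dye staining DNA of dead cells, proportional to cytotoxicity. HEK293, 600 cells/well with reagent, compound (23 nL DMSO) added after 5 h; reads at 0, 8, 16, 24, 32, 40 h.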

[6] = qHTS assay to identify small molecule antagonists of the estrogen related receptor signaling pathway with the pleiotropic PPARgamma coactivator (PGC) from Tox21 10K library - cell viability counter screen (AID 1224840; active = well fitted cell-killing curve with a large enough effect in the repeat runs, not every such curve was filed as active; also: nearly all actives have a fitted effect of over 40% in size)
How it was run: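 Fluorescence read-out of CellTiter-Fluor viability reagent, added after cells had been exposed to compound in DMSO for 17.5 h at 37 C; 30 min development at 37 C/5% CO2. Cells: PGC/ERR line, 2,000/well.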

[7] = molecular target: Thyrotropin receptor (Homo sapiens) (UniProt P16473); assay: qHTS assay to identify small molecule agonists of the thyroid stimulating hormone receptor (TSHR) signaling pathway (AID 1224843; calls by dose curve; also: nearly all actives have a fitted effect of over 45% in size)
How it was run: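 Agonist-mode screen: TSHR HEK293 cells received test chemicals for half an hour at room temperature, then HTRF cAMP detection reagents for one hour prior to fluorescence measurement. Each chemical ran as a 15-concentration series, triplicated.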

[8] = qHTS assay to identify small molecule agonists of H2AX (AID 1224845; active = well fitted activation curve with a large enough effect in the signal ratio in the repeat runs, not every such curve was filed as active; the % refers to the signal ratio)
How it was run: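 Wild-type CHO-K1 cells, plated overnight, exposed 3hr at 37C to 15 concentrations (0.76% DMSO final). Lysed, then HTRF anti-pH2AX (S139) cryptate and anti-H2AX-d2 antibodies, 24 hr room temperature; 665/620 nm emission read.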

[9] = qHTS assay to identify small molecule agonists of the hypoxia (HIF-1) signaling pathway (AID 1224846; active = well fitted activation curve with a large enough effect in the signal ratio in the repeat runs, not every such curve was filed as active; the % refers to the signal ratio)
How it was run: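 Beta-lactamase FRET read-out (CCF4-AM substrate) from ME-180 cells carrying an HRE-driven bla reporter, after 17 hrs compound exposure at 37C/5% CO2. Cells were seeded at 2,000 per well in 0.5% dialyzed FBS medium and preincubated 5 hrs.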

[10] = qHTS RealTime-Glo MT Cell Viability Assay in HepG2 cells - 24 hour (AID 1224867); also: nearly all actives have a fitted effect of over 50% in size
How it was run: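 Real-time, nonlytic viability: 600 HepG2 cells/well mixed with NanoLuc enzyme plus prosubstrate; 5 h settle, compound (DMSO) added by pintool; luminescence monitored over 40 h at 37 C.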

[11] = qHTS RealTime-Glo MT Cell Viability Assay in HEK293 cells - 32 hour (AID 1224868); also: top concentration of the series differs between compounds; nearly all actives have a fitted effect of over 50% in size
How it was run: (§2)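 Cells + reagent dispensed (600 cells/well, HEK293) → 5 h at 37 C/5% CO2 → 23 nL compound in DMSO pinned → 40 h at 37 C → luminescence read at 0, 8, 16, 24, 32, 40 h.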

[12] = qHTS RealTime-Glo MT Cell Viability Assay in HepG2 cells - 40 hour (AID 1224870); also: nearly all actives have a fitted effect of over 50% in size
How it was run: (§3)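 HepG2 cells (600/well) mixed with RealTime-Glo MT reagent, settled 5 h at 37 C/5% CO2 before compound addition. Nonlytic NanoLuc luminescence from viable-cell prosubstrate reduction read repeatedly during 40 h treatment at 37 C.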

[13] = A CellTox Green Cytotoxicity Assay to monitor cytotoxicity in HEK293 cells - 40 hour (AID 1224871); also: nearly all actives have a fitted effect of over 45% in size
How it was run: as §1

[14] = qHTS RealTime-Glo MT Cell Viability Assay in HEK293 cells - 16 hour (AID 1224872)
How it was run: as §2

[15] = qHTS RealTime-Glo MT Cell Viability Assay in HepG2 cells - 8 hour (AID 1224873); also: nearly all actives have a fitted effect of over 55% in size
How it was run: as §3

[16] = qHTS assay to identify small molecule agonists of the estrogen related receptor signaling pathway with the pleiotropic PPARgamma coactivator (PGC) from Tox21 10K library (AID 1224842); also: nearly all actives have a fitted effect of over 15% in size
How it was run: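 PGC/ERR reporter cell line, 2,000 cells per well, incubated 6 h at 37 C before 23 nL compound in DMSO was added. After 18 h at 37 C, One-Glo luminescence read following 30 min at room temperature.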

[17] = qHTS assay to identify small molecule agonists of the estrogen related receptor (ERR) signaling pathway from Tox21 library (AID 1224849; calls by dose curve; also: nearly all actives have a fitted effect of over 15% in size); conditions: ERR reporter cell line, ONE-Glo luciferase, 18 h; at 92.4 µM (top of the series) unless noted
How it was run: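 Luminescence readout (ONE-Glo, 30 min RT) after 18 h compound exposure at 37 C of NTP-supplied ERR reporter cells; cells were plated 6 h before compound addition by pin tool.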

[18] = qHTS assay to identify small molecule agonists of H2AX - cell viability counter screen (AID 1224847; calls by dose curve; also: top concentration of the series differs between compounds; nearly all actives have a fitted effect of over 30% in size)
How it was run: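 Viability of CHO-K1 (wild type) cells after 3 hr compound exposure was measured by CellTiter-Glo luminescence.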

[19] = qHTS assay to identify small molecule antagonists of the estrogen related receptor signaling pathway with the pleiotropic PPARgamma coactivator (PGC) from Tox21 10K library (AID 1224841; call rule not given here)
How it was run: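 Luminescence read-out (One-Glo luciferase reagent, 30 min at room temperature) from PGC/ERR cells exposed to DMSO-dissolved test compounds for 18 h at 37 C; cells, 2,000 per well, had been preincubated 6 h before compound transfer.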

[20] = qHTS assay to identify small molecule antagonists of the estrogen related receptor (ERR) signaling pathway from Tox21 library (AID 1224848); also: nearly all actives have a fitted effect of over 50% in size
How it was run: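 Quantitative high-throughput format: ERR reporter cells (2,000/well) pre-incubated 6 h, treated 18 h at 37 C with compounds in DMSO alongside positive and negative controls, then read by ONE-Glo luminescence.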
% is scaled to controls: 0 for no effect and ±100 for the full control effect.

Nuclear receptor subfamily 1 group I member 3 (Homo sapiens), sequence (Q14994 whole entry, looked up): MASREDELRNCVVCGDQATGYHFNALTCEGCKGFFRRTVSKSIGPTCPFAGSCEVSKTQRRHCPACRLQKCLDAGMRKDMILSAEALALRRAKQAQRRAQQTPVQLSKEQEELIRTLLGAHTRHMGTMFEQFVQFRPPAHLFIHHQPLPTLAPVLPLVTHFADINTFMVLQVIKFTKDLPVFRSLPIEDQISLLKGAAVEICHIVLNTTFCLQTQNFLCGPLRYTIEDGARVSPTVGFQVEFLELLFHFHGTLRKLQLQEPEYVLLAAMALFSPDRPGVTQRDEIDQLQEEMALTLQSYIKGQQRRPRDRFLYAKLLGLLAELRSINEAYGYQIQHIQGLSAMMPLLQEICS
Thyrotropin receptor (Homo sapiens), sequence (P16473 whole entry, looked up): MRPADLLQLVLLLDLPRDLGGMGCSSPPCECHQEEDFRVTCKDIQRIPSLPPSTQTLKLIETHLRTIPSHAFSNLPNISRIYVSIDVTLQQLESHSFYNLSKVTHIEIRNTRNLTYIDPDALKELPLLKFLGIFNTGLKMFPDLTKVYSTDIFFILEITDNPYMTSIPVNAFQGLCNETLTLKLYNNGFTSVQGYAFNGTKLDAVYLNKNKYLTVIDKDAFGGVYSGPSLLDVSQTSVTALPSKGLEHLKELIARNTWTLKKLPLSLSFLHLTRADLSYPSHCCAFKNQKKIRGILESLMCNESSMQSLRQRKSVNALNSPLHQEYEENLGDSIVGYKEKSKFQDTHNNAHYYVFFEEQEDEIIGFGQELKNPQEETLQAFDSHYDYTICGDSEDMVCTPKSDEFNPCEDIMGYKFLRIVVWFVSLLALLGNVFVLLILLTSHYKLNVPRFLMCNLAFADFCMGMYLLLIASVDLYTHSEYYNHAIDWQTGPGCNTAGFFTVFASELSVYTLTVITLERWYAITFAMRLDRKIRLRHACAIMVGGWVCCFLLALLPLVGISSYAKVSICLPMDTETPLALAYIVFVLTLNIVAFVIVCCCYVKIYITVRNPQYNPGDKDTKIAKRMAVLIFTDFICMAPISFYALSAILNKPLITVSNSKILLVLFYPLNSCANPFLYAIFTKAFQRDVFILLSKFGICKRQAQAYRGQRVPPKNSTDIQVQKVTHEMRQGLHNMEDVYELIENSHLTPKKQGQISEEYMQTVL

CCOC(=O)[C@H](CCc1ccccc1)N[C@H]1CCc2ccccc2N(CC(=O)O)C1=O
inactive: Potency [1] | Potency [2] | Potency [3] | Potency [4] | Potency [5]

O=C(Cl)c1ccc([N+](=O)[O-])cc1
inactive: Potency [1] | Potency [6] | Potency [7] | Potency [4] | Potency [8] | outcome [9] | Potency [10] | Potency [11] | Potency [5] | Potency [12] | Potency [13] | Potency [14] | Potency [15]

CCCCC(CC)COCCCN (stereo not drawn)
inactive: Potency [1] | Potency [6] | Potency [16] | Potency [4] | Potency [8] | outcome [9] | activity change, positive = activation [17] -26.6% | Potency [10] | Potency [5] | Potency [12] | Potency [13] | Potency [15]

CCCCCCCCCCCCCCCBr
inactive: Potency [1] | Potency [6] | Potency [7] | Potency [4] | outcome [9] | Potency [18] | Potency [10] | Potency [11] | Potency [5] | Potency [12] | Potency [13] | Potency [14] | Potency [15]

CCCCCCCCN(C)C
inactive: Potency [1] | Potency [6] | Potency [19] | Potency [16] | Potency [7] | Potency [4] | Potency [8] | outcome [9] | Potency [18] | Potency [20] | activity change, positive = activation [17] 2.41% | Potency [10] | Potency [11] | Potency [5] | Potency [12] | Potency [13] | Potency [14] | Potency [15]

CCCOc1ccc2nc(NC(=O)OC)[nH]c2c1
inactive: Potency [1] | Potency [3] | Potency [6] | Potency [7] | outcome [9] | Potency [10] | Potency [5] | Potency [12] | Potency [13] | Potency [14] | Potency [15]

C[Si](C)O[Si](C)(C)O[Si](C)(C)O[Si](C)C
inactive: Potency [1] | Potency [6] | Potency [7] | Potency [4] | Potency [8] | outcome [9] | Potency [18] | Potency [10] | Potency [11] | Potency [5] | Potency [12] | Potency [13] | Potency [14] | Potency [15]

Cc1ccc(C(N)=O)cc1N
inactive: Potency [1] | Potency [6] | Potency [19] | Potency [16] | Potency [7] | Potency [4] | Potency [8] | outcome [9] | Potency [18] | Potency [20] | activity change, positive = activation [17] -0.06% | Potency [10] | Potency [11] | Potency [5] | Potency [12] | Potency [13] | Potency [14] | Potency [15]

CCN1CCC[C@H]1CNC(=O)c1c(OC)ccc(Br)c1OC
inactive: Potency [1] | Potency [6] | Potency [7] | Potency [4] | Potency [8] | outcome [9] | Potency [18] | Potency [10] | Potency [11] | Potency [5] | Potency [12] | Potency [13] | Potency [14] | Potency [15]
